1 sequence from PMC7862700, “An all-to-all approach to the identification of sequence-specific readers for epigenetic DNA modifications on cytosine” can be followed below.

Test in all cases: DAPPL (digital affinity profiling via proximity ligation, sequencing); 10 mM Tris-HCl pH 7.5, 50 mM NaCl, 1 mM DTT, 4% glycerol, room temperature, 30 min; GST-TFs on glutathione beads, 16-mer random dsDNA library, 0.1% formaldehyde crosslink after washing; high values mean tight binding
For one test, the target named is T1, FEV (Homo sapiens, UniProt Q99581 1-238).
T1 sequence: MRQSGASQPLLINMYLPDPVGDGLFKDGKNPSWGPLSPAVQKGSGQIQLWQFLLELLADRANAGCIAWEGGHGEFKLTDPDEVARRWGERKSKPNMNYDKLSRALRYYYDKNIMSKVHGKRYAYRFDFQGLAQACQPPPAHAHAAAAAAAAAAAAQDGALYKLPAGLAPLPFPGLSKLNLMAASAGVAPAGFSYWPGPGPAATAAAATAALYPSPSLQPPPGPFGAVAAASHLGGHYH
To be noted: protein: recombinant; tags: N-terminal GST; dsDNA, one strand shown. A digest of the protocol:
(§1)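 Human transcription factors were made in yeast as GST fusions, captured on glutathione beads and barcoded with DNA. With a tag-only sample included, the pool was incubated with 200 nmole of a random double-stranded 16-mer DNA library in Tris/NaCl/DTT/glycerol buffer at room temperature for 30 min, then crosslinked with 0.1% formaldehyde after washing, ligated by proximity, amplified and sequenced. For binding signal, each hexamer's read frequency for a factor is divided by its frequency for the tag-only sample.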

In the next test the target is ETV5 (Homo sapiens, UniProt P41161 1-510). The conditions noted are these: protein: recombinant; tags: N-terminal GST; dsDNA, one strand shown. A digest of the protocol: as §1
Chain of ETV5 (P41161 whole entry): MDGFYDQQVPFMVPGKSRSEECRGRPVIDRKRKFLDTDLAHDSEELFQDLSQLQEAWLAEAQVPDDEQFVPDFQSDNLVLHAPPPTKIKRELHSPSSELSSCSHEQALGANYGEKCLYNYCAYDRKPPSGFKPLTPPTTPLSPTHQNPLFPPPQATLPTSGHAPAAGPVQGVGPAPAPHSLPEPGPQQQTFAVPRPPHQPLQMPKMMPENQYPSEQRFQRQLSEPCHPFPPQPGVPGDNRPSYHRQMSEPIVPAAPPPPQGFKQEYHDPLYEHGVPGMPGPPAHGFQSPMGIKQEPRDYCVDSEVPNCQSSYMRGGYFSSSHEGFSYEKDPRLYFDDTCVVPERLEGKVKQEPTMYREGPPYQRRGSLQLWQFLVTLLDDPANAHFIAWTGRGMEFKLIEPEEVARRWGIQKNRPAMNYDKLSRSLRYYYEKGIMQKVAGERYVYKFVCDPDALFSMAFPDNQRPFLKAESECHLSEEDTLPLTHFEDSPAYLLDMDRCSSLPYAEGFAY
For the next test, the target named is HSF1 (Homo sapiens, UniProt Q00613 1-529). The conditions noted are these: protein: recombinant; tags: N-terminal GST; chain copies: 3; dsDNA, one strand shown. A digest of the protocol:
as §1

In the next test the target is T2, SPIC (Homo sapiens, UniProt Q8N5J4 1-248).
T2 sequence: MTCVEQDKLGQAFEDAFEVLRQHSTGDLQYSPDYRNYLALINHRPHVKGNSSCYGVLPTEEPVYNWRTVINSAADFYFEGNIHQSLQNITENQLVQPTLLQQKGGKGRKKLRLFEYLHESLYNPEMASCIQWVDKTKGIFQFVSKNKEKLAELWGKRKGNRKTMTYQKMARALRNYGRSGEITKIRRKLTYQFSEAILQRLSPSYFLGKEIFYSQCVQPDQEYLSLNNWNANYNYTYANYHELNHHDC
The conditions noted are these: protein: recombinant; tags: N-terminal GST; dsDNA, one strand shown. A digest of the protocol:
as §1

The target in a further test is ELF4 (Homo sapiens, UniProt Q99607 1-663). To be noted: protein: recombinant; tags: N-terminal GST; dsDNA, one strand shown. A digest of the protocol:
as §1

Another test concerns the target T3, ELK4 (Homo sapiens, UniProt P28324-2 1-405).
T3 sequence: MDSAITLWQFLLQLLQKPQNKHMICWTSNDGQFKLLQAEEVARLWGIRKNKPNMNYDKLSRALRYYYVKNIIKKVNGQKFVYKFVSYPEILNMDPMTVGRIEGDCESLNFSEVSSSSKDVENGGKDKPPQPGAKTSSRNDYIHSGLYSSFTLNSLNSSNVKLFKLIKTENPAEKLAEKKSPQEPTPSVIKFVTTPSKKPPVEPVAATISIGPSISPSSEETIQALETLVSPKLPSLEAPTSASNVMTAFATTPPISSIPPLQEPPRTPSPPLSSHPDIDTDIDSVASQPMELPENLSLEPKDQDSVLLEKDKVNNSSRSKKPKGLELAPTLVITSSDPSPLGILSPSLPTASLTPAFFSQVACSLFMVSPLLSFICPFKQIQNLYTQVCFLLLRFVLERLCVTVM
To be noted: protein: recombinant; tags: N-terminal GST; dsDNA, one strand shown. The method, boiled down:
as §1

In a further test the target is T4, ETV2 (Homo sapiens, UniProt O00321 1-342).
T4 sequence: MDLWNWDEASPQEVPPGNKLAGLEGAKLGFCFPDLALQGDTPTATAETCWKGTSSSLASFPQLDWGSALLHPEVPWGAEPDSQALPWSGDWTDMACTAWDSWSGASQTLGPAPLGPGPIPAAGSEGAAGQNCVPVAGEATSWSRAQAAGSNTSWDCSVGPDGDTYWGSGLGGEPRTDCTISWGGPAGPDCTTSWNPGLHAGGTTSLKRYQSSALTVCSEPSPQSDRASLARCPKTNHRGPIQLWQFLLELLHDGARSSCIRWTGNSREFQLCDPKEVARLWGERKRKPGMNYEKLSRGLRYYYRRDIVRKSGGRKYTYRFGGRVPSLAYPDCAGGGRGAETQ
The conditions noted are these: protein: recombinant; tags: N-terminal GST; dsDNA, one strand shown. A digest of the protocol: as §1

The next test addresses T5, ELF3 (Homo sapiens, UniProt P78545 1-371).
T5 sequence: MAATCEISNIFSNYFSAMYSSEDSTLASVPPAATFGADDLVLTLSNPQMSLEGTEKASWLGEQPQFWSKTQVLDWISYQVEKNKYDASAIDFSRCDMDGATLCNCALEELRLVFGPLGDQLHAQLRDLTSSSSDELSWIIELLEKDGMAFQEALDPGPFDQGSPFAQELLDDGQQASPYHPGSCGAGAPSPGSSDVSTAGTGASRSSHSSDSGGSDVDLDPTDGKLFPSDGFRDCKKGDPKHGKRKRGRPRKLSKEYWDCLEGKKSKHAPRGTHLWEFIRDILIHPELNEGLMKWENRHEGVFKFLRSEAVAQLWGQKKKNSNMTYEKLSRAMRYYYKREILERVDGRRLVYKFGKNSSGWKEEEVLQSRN
To be noted: protein: recombinant; tags: N-terminal GST; dsDNA, one strand shown. A digest of the protocol:
as §1

The target of a further test is CRX (Homo sapiens, UniProt O43186 1-299). The conditions noted are these: protein: recombinant; tags: N-terminal GST; dsDNA, one strand shown. A digest of the protocol: as §1
Chain of CRX (O43186 whole entry): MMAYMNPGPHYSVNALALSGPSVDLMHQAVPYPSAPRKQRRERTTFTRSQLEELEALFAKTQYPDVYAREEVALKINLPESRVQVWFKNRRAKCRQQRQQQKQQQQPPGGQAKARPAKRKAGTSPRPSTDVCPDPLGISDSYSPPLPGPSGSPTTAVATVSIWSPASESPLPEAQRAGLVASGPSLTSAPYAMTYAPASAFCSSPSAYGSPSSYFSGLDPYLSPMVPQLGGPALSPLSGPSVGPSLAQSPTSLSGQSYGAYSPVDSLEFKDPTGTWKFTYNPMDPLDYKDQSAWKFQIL
The target of the next test is ETV1 (Homo sapiens, UniProt P50549 1-477). The conditions noted are these: protein: recombinant; tags: N-terminal GST; dsDNA, one strand shown. The method, boiled down: as §1
Chain of ETV1 (P50549 whole entry): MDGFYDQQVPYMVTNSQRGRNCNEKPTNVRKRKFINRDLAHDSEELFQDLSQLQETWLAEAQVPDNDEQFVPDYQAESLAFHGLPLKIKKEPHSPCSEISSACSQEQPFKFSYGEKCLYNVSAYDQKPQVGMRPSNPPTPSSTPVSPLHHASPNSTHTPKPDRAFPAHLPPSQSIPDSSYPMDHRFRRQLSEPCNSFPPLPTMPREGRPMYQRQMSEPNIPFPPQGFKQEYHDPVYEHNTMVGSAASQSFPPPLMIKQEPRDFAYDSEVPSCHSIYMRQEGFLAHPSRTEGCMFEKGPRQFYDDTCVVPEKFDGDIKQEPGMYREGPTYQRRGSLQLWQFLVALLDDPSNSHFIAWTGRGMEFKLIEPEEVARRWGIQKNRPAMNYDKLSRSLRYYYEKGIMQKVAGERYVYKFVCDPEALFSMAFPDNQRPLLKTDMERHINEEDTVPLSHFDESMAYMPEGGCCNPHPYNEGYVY
The target in the next test is T6, ERF (Homo sapiens, UniProt P50548 1-548).
T6 sequence: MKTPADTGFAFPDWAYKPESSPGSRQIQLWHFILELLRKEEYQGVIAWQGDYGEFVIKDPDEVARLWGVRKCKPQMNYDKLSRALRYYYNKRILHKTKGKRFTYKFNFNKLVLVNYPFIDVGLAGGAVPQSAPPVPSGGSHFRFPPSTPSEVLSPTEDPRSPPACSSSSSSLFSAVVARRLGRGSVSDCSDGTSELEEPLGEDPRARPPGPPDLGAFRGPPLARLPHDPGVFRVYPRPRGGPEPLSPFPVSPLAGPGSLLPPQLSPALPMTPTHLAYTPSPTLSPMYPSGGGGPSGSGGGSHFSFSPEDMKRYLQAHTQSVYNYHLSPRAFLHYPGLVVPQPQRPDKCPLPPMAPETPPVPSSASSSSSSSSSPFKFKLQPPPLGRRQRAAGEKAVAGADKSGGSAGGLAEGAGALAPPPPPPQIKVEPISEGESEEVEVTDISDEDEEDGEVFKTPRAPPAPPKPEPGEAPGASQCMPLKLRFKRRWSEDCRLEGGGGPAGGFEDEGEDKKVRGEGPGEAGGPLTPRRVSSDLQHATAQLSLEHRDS
The conditions noted are these: protein: recombinant; tags: N-terminal GST; dsDNA, one strand shown. A digest of the protocol:
as §1

A further test deals with T7, ETV3L (Homo sapiens, UniProt Q6ZN32 1-361).
T7 sequence: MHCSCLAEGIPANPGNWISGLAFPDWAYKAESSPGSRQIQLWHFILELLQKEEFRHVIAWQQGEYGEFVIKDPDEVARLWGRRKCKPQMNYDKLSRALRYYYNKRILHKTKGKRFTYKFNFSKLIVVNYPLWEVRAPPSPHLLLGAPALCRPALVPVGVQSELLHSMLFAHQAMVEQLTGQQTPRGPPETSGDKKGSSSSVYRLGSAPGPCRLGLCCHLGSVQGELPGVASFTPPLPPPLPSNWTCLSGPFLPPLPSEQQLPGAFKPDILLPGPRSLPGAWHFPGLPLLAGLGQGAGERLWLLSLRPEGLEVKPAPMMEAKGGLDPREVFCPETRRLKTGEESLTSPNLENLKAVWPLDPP
To be noted: protein: recombinant; tags: N-terminal GST; dsDNA, one strand shown. The method, boiled down: as §1

For another test, the target named is T8, ETS2 (Homo sapiens, UniProt P15036 1-469).
T8 sequence: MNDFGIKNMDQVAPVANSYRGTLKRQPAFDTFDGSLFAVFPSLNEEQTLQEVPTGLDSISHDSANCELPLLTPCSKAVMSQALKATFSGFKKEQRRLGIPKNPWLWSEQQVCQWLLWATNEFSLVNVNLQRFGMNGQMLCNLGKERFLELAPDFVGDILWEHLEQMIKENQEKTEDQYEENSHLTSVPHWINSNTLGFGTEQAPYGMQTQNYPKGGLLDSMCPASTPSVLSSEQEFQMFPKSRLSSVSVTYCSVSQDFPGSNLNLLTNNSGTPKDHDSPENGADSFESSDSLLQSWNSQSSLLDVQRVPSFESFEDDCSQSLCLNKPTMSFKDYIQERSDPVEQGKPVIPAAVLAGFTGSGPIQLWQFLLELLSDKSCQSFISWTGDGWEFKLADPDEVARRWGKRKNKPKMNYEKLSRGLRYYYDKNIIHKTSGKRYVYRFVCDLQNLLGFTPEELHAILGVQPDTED
The conditions noted are these: protein: recombinant; tags: N-terminal GST; dsDNA, one strand shown. The method, boiled down: as §1

In a further test the target is T9, SPDEF (Homo sapiens, UniProt O95238 1-335).
T9 sequence: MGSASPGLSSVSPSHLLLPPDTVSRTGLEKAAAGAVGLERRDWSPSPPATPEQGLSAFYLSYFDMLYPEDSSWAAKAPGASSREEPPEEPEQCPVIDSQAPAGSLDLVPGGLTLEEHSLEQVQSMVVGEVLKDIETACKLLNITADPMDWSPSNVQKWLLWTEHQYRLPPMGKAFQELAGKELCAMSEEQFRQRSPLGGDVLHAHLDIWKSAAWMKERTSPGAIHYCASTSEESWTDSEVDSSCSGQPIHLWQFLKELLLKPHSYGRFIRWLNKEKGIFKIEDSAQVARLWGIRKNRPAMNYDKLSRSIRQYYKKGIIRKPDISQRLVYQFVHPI
To be noted: protein: recombinant; tags: N-terminal GST; dsDNA, one strand shown. The method, boiled down: as §1

In a further test the target is T10, ETV7 (Homo sapiens, UniProt Q9Y603 1-341).
T10 sequence: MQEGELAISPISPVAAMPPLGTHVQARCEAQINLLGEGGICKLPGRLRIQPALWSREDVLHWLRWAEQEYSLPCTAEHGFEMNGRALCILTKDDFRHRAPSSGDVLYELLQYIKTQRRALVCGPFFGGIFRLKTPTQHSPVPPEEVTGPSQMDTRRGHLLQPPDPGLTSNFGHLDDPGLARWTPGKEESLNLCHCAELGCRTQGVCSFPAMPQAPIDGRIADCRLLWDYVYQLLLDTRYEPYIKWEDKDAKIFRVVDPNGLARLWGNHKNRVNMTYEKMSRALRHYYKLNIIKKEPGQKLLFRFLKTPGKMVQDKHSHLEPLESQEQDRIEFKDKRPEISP
To be noted: protein: recombinant; tags: N-terminal GST; dsDNA, one strand shown. The method, boiled down:
as §1

The next test has as its target T11, ELF5 (Homo sapiens, UniProt Q9UKW6-2 1-255).
T11 sequence: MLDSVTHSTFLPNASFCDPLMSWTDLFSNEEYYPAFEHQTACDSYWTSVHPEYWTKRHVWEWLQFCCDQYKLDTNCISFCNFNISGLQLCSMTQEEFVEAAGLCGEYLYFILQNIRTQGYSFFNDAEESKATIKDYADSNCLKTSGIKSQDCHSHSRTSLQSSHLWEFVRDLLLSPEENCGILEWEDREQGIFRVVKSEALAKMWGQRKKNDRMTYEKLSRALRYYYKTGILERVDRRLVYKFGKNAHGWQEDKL
The conditions noted are these: protein: recombinant; tags: N-terminal GST; dsDNA, one strand shown. The method, boiled down:
as §1

A further test deals with T12, ETV3 (Homo sapiens, UniProt P41162-2 1-143).
T12 sequence: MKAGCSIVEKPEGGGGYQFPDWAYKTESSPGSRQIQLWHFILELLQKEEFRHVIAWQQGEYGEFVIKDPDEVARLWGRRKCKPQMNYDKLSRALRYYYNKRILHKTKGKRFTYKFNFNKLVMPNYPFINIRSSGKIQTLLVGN
The conditions noted are these: protein: recombinant; tags: N-terminal GST; dsDNA, one strand shown. The method, boiled down:
as §1

Another test deals with ETV6 (Homo sapiens, UniProt P41212 1-452). The conditions noted are these: protein: recombinant; tags: N-terminal GST; dsDNA, one strand shown. The method, boiled down:
as §1

Chain of ELF4 (Q99607 whole entry): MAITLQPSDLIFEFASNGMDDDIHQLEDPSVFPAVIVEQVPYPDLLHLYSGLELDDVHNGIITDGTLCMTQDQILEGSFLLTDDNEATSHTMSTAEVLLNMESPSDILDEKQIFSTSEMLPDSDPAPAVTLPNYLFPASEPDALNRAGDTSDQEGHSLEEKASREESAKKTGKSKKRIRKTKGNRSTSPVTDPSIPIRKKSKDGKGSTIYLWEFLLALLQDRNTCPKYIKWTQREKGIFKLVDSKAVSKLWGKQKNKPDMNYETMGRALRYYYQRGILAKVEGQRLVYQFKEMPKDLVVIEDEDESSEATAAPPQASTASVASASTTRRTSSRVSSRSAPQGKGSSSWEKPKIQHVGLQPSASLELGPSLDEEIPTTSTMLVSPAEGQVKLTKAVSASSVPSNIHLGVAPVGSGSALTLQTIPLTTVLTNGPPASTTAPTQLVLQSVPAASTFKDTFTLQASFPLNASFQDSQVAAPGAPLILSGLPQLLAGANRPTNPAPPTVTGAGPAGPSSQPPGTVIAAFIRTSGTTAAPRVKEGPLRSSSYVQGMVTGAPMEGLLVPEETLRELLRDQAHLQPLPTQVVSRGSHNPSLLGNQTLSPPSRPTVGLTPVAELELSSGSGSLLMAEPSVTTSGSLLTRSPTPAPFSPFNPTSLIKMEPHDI
Chain of HSF1 (Q00613 whole entry): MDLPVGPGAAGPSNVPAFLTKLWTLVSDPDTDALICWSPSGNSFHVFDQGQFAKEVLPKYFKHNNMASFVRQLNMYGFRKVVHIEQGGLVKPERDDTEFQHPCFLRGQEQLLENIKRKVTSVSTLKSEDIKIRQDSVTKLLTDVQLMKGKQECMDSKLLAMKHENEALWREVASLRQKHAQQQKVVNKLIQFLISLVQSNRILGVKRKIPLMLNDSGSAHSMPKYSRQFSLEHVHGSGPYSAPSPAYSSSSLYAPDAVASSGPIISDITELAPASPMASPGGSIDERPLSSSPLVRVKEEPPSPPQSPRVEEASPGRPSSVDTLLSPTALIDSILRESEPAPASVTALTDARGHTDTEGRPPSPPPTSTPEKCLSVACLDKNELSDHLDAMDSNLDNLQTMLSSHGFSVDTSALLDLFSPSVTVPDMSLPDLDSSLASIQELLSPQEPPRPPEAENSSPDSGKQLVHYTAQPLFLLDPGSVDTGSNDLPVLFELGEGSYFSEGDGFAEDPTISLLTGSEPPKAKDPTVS
Chain of ETV6 (P41212 whole entry): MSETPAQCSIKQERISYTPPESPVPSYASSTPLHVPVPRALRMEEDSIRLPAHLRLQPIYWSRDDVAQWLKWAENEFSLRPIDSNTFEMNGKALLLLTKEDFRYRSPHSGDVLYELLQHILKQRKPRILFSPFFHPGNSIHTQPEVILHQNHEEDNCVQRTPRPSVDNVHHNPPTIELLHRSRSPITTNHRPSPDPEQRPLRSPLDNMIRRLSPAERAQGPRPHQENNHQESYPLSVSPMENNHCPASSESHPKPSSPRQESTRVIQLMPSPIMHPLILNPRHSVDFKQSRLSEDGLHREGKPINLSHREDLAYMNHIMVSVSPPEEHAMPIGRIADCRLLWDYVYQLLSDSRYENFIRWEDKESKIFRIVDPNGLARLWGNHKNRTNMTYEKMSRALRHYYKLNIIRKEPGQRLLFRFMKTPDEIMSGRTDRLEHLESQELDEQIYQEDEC

In the case of GTTCTC, the binding signal is 1.32 fold enrichment (6-mer frequency, TF over GST control) with FEV; 1.32 fold enrichment (6-mer frequency, TF over GST control) with ETV5; 2.29 fold enrichment (6-mer frequency, TF over GST control) with HSF1; 1.36 fold enrichment (6-mer frequency, TF over GST control) with SPIC; 1.28 fold enrichment (6-mer frequency, TF over GST control) with ELF4; 1.27 fold enrichment (6-mer frequency, TF over GST control) in the test with ELK4. In addition, the binding signal was 1.33 fold enrichment (6-mer frequency, TF over GST control) with ETV2; 1.3 fold enrichment (6-mer frequency, TF over GST control) in the test with ELF3; 1.28 fold enrichment (6-mer frequency, TF over GST control) with CRX; 1.34 fold enrichment (6-mer frequency, TF over GST control) with ETV1; 1.22 fold enrichment (6-mer frequency, TF over GST control) in the test with ERF; 1.35 fold enrichment (6-mer frequency, TF over GST control) with ETV3L. Further, the binding signal in the test with ETS2 was 1.24 fold enrichment (6-mer frequency, TF over GST control); in the test with SPDEF it was 1.22 fold enrichment (6-mer frequency, TF over GST control); in the test with ETV7 it was 1.26 fold enrichment (6-mer frequency, TF over GST control); in the test with ELF5, 1.25 fold enrichment (6-mer frequency, TF over GST control); with ETV3, 1.35 fold enrichment (6-mer frequency, TF over GST control); with ETV6 it was 1.23 fold enrichment (6-mer frequency, TF over GST control).
